According to the supplement of paper PMC12494721:
Where a name gives a salt, the structure may show the parent alone.

What was measured:
Details in all cases: 20 µM; incubation time: 27 h, anaerobic, 37 °C;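 for the amine columns active = adjusted P below 0.05 in both replicates with a change the same way and a mean fold change under 0.8 or over 1.25; inactive = the rest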
[1] = system: Clostridium sporogenes DSM 1664; experiment: growth (OD595) fold change vs plate DMSO controls (fold change (ratio)); higher = more growth
Summary of the method: (§1)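 After 27 h at 37 °C under anaerobic conditions, 96-well cultures in mGAM were shaken and read at 595 nm. The readings were blank-subtracted, corrected for compound background using 20 µM compound solutions in water, and converted to OD with a calibration factor of 5. Growth is defined as the fold change over the median of DMSO controls on each plate. Fold changes above 1.5 were set to NA, and each value is the mean of 2 biological replicates.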

Escherichia coli IAI1 [2] = experiment: as above
Summary of the method: as §1

[3] = system: Klebsiella aerogenes DSM 30053; experiment: as above
Summary of the method: as §1

[4] = system: Ruminococcus gnavus DSM 108212; experiment: as above
Summary of the method: as §1

[5] = system: Klebsiella aerogenes DSM 30053; experiment: fold change of Histamine concentration vs plate DMSO controls (fold change (ratio)); higher = more amine produced, active = hit call of the paper (significant change in both replicates, either direction)
Summary of the method: (§2)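 Amine values are fold changes relative to DMSO-only wells on the same plate. They derive from 27 h, 37 °C anaerobic mGAM cultures of four gut bacterial strains in 80 µL wells, dosed at 20 µM final, or 50 µM final for sweeteners. Extraction of the whole culture, LC–triple-quadrupole MS in dynamic MRM mode, external calibration curves and within-batch drift correction were used, with 2 biological replicates averaged.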

[6] = system: Clostridium sporogenes DSM 1664; experiment: fold change of Tryptamine concentration vs plate DMSO controls (fold change (ratio)); higher = more amine produced, active = hit call of the paper (significant change in both replicates, either direction)
Summary of the method: as §2

[7] = system: Ruminococcus gnavus DSM 108212; experiment: as above
Summary of the method: as §2

Escherichia coli IAI1 [8] = experiment: fold change of Putrescine concentration vs plate DMSO controls (fold change (ratio)); higher = more amine produced, active = hit call of the paper (significant change in both replicates, either direction)
Summary of the method: as §2

[9] = system: Klebsiella aerogenes DSM 30053; experiment: as above
Summary of the method: as §2

Escherichia coli IAI1 [10] = experiment: fold change of Cadaverine concentration vs plate DMSO controls (fold change (ratio)); higher = more amine produced, active = hit call of the paper (significant change in both replicates, either direction)
Summary of the method: as §2

[11] = system: Klebsiella aerogenes DSM 30053; experiment: as above
Summary of the method: as §2

[12] = system: Ruminococcus gnavus DSM 108212; experiment: fold change of 2-Phenylethylamine concentration vs plate DMSO controls (fold change (ratio)); higher = more amine produced, active = hit call of the paper (significant change in both replicates, either direction)
Summary of the method: as §2

| SMILES | growth [1] | growth (Escherichia coli IAI1 [2]) | growth [3] | growth [4] | fold change of Histamine concentration [5] | fold change of Tryptamine concentration [6] | fold change of Tryptamine concentration [7] | fold change of Putrescine concentration (Escherichia coli IAI1 [8]) | fold change of Putrescine concentration [9] | fold change of Cadaverine concentration (Escherichia coli IAI1 [10]) | fold change of Cadaverine concentration [11] | fold change of 2-Phenylethylamine concentration [12] |
| --- | --- | --- | --- | --- | --- | --- | --- | --- | --- | --- | --- | --- |
| C[N+]1(C)CCCC(OC(=O)C(O)(c2ccccc2)c2ccccc2)C1 (stereo not given) [Mepenzolate bromide] | 0.917 | 0.957 | 1.02 | 0.882 | 0.962 (inactive) | 1 (inactive) | 1.03 (inactive) | 0.871 (inactive) | 1.02 (inactive) | 1.03 (inactive) | 1.01 (inactive) | 1.02 (inactive) |
| COc1cccc(C2(O)CCCCC2CN(C)C)c1 (stereo not given) [Tramadol hydrochloride] | 1.04 | 0.988 | 0.985 | 1.12 | 1.04 (inactive) | 1.06 (inactive) | 0.925 (inactive) | 1.05 (inactive) | 1.02 (inactive) | 0.969 (inactive) | 1 (inactive) | 0.873 (inactive) |
| CC(=O)O[C@H]1CC[C@@]2(C)C(=CC[C@@H]3[C@@H]2CC[C@]2(C)C(=O)CC[C@@H]32)C1 [Dehydroisoandosterone 3-acetate] | 0.905 | 1.04 | 0.994 | 1.08 | 1.02 (inactive) | 0.937 (inactive) | 1.04 (inactive) | 1.08 (inactive) | 1.04 (inactive) | 1.01 (inactive) | 1.01 (inactive) | 1.04 (inactive) |
| CCOP(=S)(OCC)Oc1nc(Cl)c(Cl)cc1Cl | 1.13 | 0.998 | 1.04 | 0.945 | 0.882 (inactive) | 1.01 (inactive) | 0.936 (inactive) | 0.986 (inactive) | 1.01 (inactive) | 1.03 (inactive) | 1.02 (inactive) | 0.873 (inactive) |
| CN1C(=O)CCS(=O)(=O)C1c1ccc(Cl)cc1 (stereo not given) [Chlormezanone] | 1.13 | 0.97 | 1.02 | 0.846 | 1 (inactive) | 0.944 (inactive) | 1.05 (inactive) | 0.986 (inactive) | 1.01 (inactive) | 0.984 (inactive) | 1.01 (inactive) | 1.06 (inactive) |
| C[N+](C)(C)CCCCCCCCCC[N+](C)(C)C [Decamethonium bromide] | 0.947 | 0.999 | 1 | 1.01 | 0.907 (inactive) | 1.13 (inactive) | 1.13 (inactive) | 0.923 (inactive) | 0.933 (inactive) | 0.877 (inactive) | 1.08 (inactive) | 1.11 (inactive) |
| NC(=O)CN1CCCC1=O [Piracetam] | 1.08 | 0.995 | 0.984 | 1.11 | 1.04 (inactive) | 1.01 (inactive) | 1.02 (inactive) | 1.04 (inactive) | 1.01 (inactive) | 0.997 (inactive) | 0.985 (inactive) | 1.01 (inactive) |
| O=C(Nc1ccccc1-c1ccc(Cl)cc1)c1cccnc1Cl | 0.923 | 1.02 | 0.996 | 0.965 | 0.953 (inactive) | 0.954 (inactive) | 0.949 (inactive) | 1 (inactive) | 0.985 (inactive) | 0.979 (inactive) | 0.999 (inactive) | 0.916 (inactive) |
| O=P(Oc1ccccc1)(Oc1ccccc1)Oc1ccccc1 [Triphenyl PO4] | 0.98 | 1.03 | 1.02 | 1.04 | 0.998 (inactive) | 1.16 (inactive) | 0.971 (inactive) | 1.01 (inactive) | 0.842 (inactive) | 0.993 (inactive) | 1.14 (inactive) | 0.995 (inactive) |
| CCCCCC[C@H]1C(=O)O[C@H](C)[C@H](NC(=O)c2cccc(NC=O)c2O)C(=O)O[C@@H](C)[C@@H]1OC(=O)CC(C)C [Antimycin A] | 1.09 | 1.03 | 1.02 | 1.15 | 0.994 (inactive) | 0.974 (inactive) | 1.04 (inactive) | 0.99 (inactive) | 0.98 (inactive) | 1.03 (inactive) | 1.01 (inactive) | 0.975 (inactive) |
| COP(N)(=O)SC (stereo not given) | 1.17 | 1.07 | 1.12 | 1.01 | 0.935 (inactive) | 0.998 (inactive) | 1.05 (inactive) | 1.05 (inactive) | 1.01 (inactive) | 0.966 (inactive) | 1.02 (inactive) | 1.06 (inactive) |
| CN(C)C(=O)Oc1cccc([N+](C)(C)C)c1 [Neostigmine bromide] | 0.939 | 0.975 | 1.01 | 0.886 | 0.992 (inactive) | 1.07 (inactive) | 1.03 (inactive) | 0.992 (inactive) | 0.998 (inactive) | 1.02 (inactive) | 1 (inactive) | 1.01 (inactive) |
| CC[C@H](C)[C@H]1O[C@]2(C=C[C@@H]1C)C[C@@H]1C[C@@H](C/C=C(\C)[C@@H](O[C@H]3C[C@H](OC)[C@@H](O[C@H]4C[C@H](OC)[C@@H](O)[C@H](C)O4)[C@H](C)O3)[C@@H](C)/C=C/C=C3\CO[C@@H]4[C@H](O)C(C)=C[C@@H](C(=O)O1)[C@]34O)O2.CO[C@H]1C[C@H](O[C@H]2[C@H](C)O[C@@H](O[C@@H]3/C(C)=C/C[C@@H]4C[C@@H](C[C@]5(C=C[C@H](C)[C@@H](C(C)C)O5)O4)OC(=O)[C@@H]4C=C(C)[C@@H](O)[C@H]5OC/C(=C\C=C\[C@@H]3C)[C@]54O)C[C@@H]2OC)O[C@@H](C)[C@@H]1O [Avermectin B1] | 1.13 | 1.06 | 0.967 | 0.91 | 0.906 (inactive) | 0.921 (inactive) | 0.929 (inactive) | 1.06 (inactive) | 0.985 (inactive) | 0.996 (inactive) | 0.995 (inactive) | 0.883 (inactive) |
| CCC1(c2ccc(N)cc2)CCC(=O)NC1=O (stereo not given) [Glutethimide, para-amino] | 0.956 | 1.01 | 0.979 | 1.14 | 1.12 (inactive) | 1.02 (inactive) | 1.04 (inactive) | 0.992 (inactive) | 1.02 (inactive) | 0.974 (inactive) | 0.993 (inactive) | 1 (inactive) |
| N#CCNC(=O)c1cnccc1C(F)(F)F | 1.08 | 1 | 0.999 | 1.12 | 1.02 (inactive) | 1 (inactive) | 1 (inactive) | 1.01 (inactive) | 1.01 (inactive) | 1.03 (inactive) | 0.997 (inactive) | 0.951 (inactive) |
| C[N+]1(C)[C@@H]2CC[C@H]1C[C@@H](OC(=O)C(CO)c1ccccc1)C2 (stereo not given in full) [Methylatropine nitrate] | 0.875 | 0.835 | 0.989 | 0.97 | 0.978 (inactive) | 0.99 (inactive) | 1 (inactive) | 0.932 (inactive) | 1.02 (inactive) | 1.07 (inactive) | 1.01 (inactive) | 0.956 (inactive) |
| C[C@]12CC[C@H](O)C[C@@H]1CC[C@@H]1[C@@H]2CC[C@]2(C)C(=O)CC[C@@H]12 [Epiandrosterone] | 1.01 | 1.01 | 0.974 | 0.678 | 1.04 (inactive) | 0.953 (inactive) | 0.973 (inactive) | 0.99 (inactive) | 1.02 (inactive) | 1.02 (inactive) | 1 (inactive) | 0.962 (inactive) |
| CC(C)(C)NCC(O)c1cc(Cl)c(N)c(Cl)c1 (stereo not given) [Clenbuterol hydrochloride] | 1.03 | 1.02 | 1.01 | 1.13 | 0.983 (inactive) | 0.986 (inactive) | 1.02 (inactive) | 0.991 (inactive) | 0.983 (inactive) | 0.987 (inactive) | 1 (inactive) | 1.02 (inactive) |
| CN[C@@H]1[C@@H](O)[C@@H](O[C@@H]2[C@@H](O)[C@H](O[C@H]3O[C@H](CN)CC[C@H]3N)[C@@H](N)C[C@H]2N)OC[C@]1(C)O.CN[C@@H]1[C@@H](O)[C@@H](O[C@@H]2[C@@H](O)[C@H](O[C@H]3O[C@H]([C@@H](C)N)CC[C@H]3N)[C@@H](N)C[C@H]2N)OC[C@]1(C)O.CN[C@@H]1[C@@H](O)[C@@H](O[C@@H]2[C@@H](O)[C@H](O[C@H]3O[C@H]([C@@H](C)NC)CC[C@H]3N)[C@@H](N)C[C@H]2N)OC[C@]1(C)O [Gentamicine sulfate] | 1.12 | 1.03 | 0.994 | 1.16 | 0.948 (inactive) | 0.703 (inactive) | 1.08 (inactive) | 1.02 (inactive) | 1.02 (inactive) | 1.02 (inactive) | 1.05 (inactive) | 1.16 (inactive) |
| COc1cccc(C(=O)NN(C(=O)c2cc(C)cc(C)c2)C(C)(C)C)c1C | 0.988 | 1.01 | 1.01 | 1.17 | 0.994 (inactive) | 0.948 (inactive) | 0.932 (inactive) | 1.03 (inactive) | 0.983 (inactive) | 0.968 (inactive) | 0.986 (inactive) | 0.92 (inactive) |
| O=[N+]([O-])O[C@@H]1CO[C@H]2[C@@H]1OC[C@@H]2O [Isosorbide mononitrate] | 0.988 | 0.984 | 1.07 | 1.31 | 0.975 (inactive) | 0.938 (inactive) | 0.984 (inactive) | 0.959 (inactive) | 1.05 (inactive) | 0.975 (inactive) | 1.04 (inactive) | 0.946 (inactive) |
| CC(C)c1cccc(C(C)C)c1O [Propofol] | 1.24 | 1.01 | 1 | 1.03 | 1.05 (inactive) | 0.931 (inactive) | 0.964 (inactive) | 0.865 (inactive) | 1.01 (inactive) | 1.34 (active) | 0.989 (inactive) | 0.908 (inactive) |
| CN(C)[C@@H]1C(=O)C(C(N)=O)=C(O)[C@@]2(O)C(=O)C3=C(O)c4c(O)ccc(Cl)c4[C@@](C)(O)[C@H]3C[C@@H]12 [Chlortetracycline hydrochloride] | 0.00816 | 0.064 | 0.0706 | 0.431 | 0.0679 (active) | 0.0172 (active) | 0.302 (active) | 0.253 (active) | 0.47 (inactive) | 0.146 (active) | 0.483 (inactive) | 0.271 (active) |
| O=C(O)C(F)(F)C(F)(F)C(F)(F)C(F)(F)C(F)(F)C(F)(F)C(F)(F)C(F)(F)C(F)(F)F [PFDeA (Perfluorodecanoic acid)] | 1.11 | 1.04 | 1.04 | 1.24 | 1.02 (inactive) | 0.916 (inactive) | 0.999 (inactive) | 1.02 (inactive) | 0.996 (inactive) | 1.01 (inactive) | 1 (inactive) | 0.962 (inactive) |
| CC(Cc1ccccc1)NCCC(c1ccccc1)c1ccccc1 (stereo not given) [Prenylamine lactate] | 1.01 | 0.997 | 1 | 1.45 | 0.979 (inactive) | 0.96 (inactive) | 0.913 (inactive) | 1.37 (inactive) | 0.961 (inactive) | 0.657 (active) | 0.987 (inactive) | 0.983 (inactive) |
